Measured values reported in PubChem BioAssay (EPA / NIEHS).
Values joined by “and” are separate entries in the source; they are usually repeats but may differ in a detail not shown here. Equal values may be shown once. Results filed as inconclusive are left out. A structure can be active in one record and inactive in another. Active and inactive are the calls of the source. Rule for the calls, unless noted: active = hit-call score of the fitted dose curve at least 0.9, where 1 is the maximum; inactive = score below 0.9.

What was measured:
[1] = CCTE_Shafer_MEA_dev_burst_rate: CCTE's Neural Network Formation Assay for Burst Rate, Shafer Lab (AID 2284042);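 for AC50: potency for loss of burst rate below DMSO control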
How it was run: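 Cells plated, treated day 0; recorded DIV 5, 7, 9, 12; fed and re-treated DIV 5, 9. Endpoint: bursts per recording time, active-electrode well mean, trapezoidal AUC, fitted in decreasing direction against DMSO baseline.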

[2] = CCTE_Shafer_MEA_dev_bursting_electrodes_number: CCTE's Neural Network Formation Assay for Number of Bursting Electrodes, Shafer Lab (AID 2284043; active = hit-call score of the fitted dose curve at least 0.9, where 1 is the maximum;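 for AC50: potency is for loss of bursting electrodes relative to DMSO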)
How it was run: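 Primary rat cortical neurons were cultured on PEI-coated 48-well MEA plates (16 electrodes/well) and exposed from plating through day 12, with compound renewed at feeds on DIV 5 and 9. Electrodes bursting ≥1 per 2 min were counted on DIV 5, 7, 9, 12; trapezoidal AUC taken.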

[3] = CCTE_Shafer_MEA_dev_burst_duration_mean: CCTE's Neural Network Formation Assay for Mean Burst Duration, Shafer Lab (AID 2284045);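 for AC50: curve fitted for loss meaning shorter burst duration than DMSO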
How it was run: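 Primary rat cortical neurons on PEI-coated 16-electrode MEA wells, exposed from plating through day 12 with compound renewed at DIV 5 and 9; spontaneous activity recorded days 5, 7, 9, 12. Well-mean burst duration collapsed as trapezoidal AUC, fitted for loss versus DMSO.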

[4] = CCTE_Shafer_MEA_dev_interburst_interval_mean: CCTE's Neural Network Formation Assay for Mean Interburst Interval, Shafer Lab (AID 2284046);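 note: well-mean interburst interval of bursting electrodes as AUC over four recording days; curve fitted for decrease in interburst interval relative to DMSO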
How it was run: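 Developing rat cortical networks on 48-well MEAs receive compound from the day of plating. Burst intervals from each active electrode are averaged per well, and AUC over the recording days is fitted in the negative direction against DMSO.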

[5] = CCTE_Shafer_MEA_dev_inter_network_spike_interval_mean: CCTE's Neural Network Formation Assay for Mean Inter-network Spike Interval, Shafer Lab (AID 2284047);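 for AC50: potency for a decrease in mean inter-network spike interval below DMSO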
How it was run: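 Rat cortical cultures, 1.5 x 10^5 cells/well on 48-well MEA plates; continuous exposure days 0–12, medium and compound refreshed DIV 5, 9. Mean time between consecutive network-spike peaks; AUC across DIV 5/7/9/12; DMSO baseline, negative fitting direction.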

[6] = CCTE_Shafer_MEA_dev_network_spike_number: CCTE's Neural Network Formation Assay for Number of Network Spikes, Shafer Lab (AID 2284048);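 note: synchronized bursts across electrodes counted on days 5 7 9 12 and integrated as AUC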;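 for AC50: fit as a loss of signal meaning fewer network spikes than DMSO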
How it was run: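 Primary rat cortical neurons were seeded at 1.5 x 10^5 cells/well on PEI-coated 16-electrode MEA wells with laminin, exposed from plating day 0, compound renewed at DIV 5 and 9. Network spikes were recorded on days 5, 7, 9, 12 and summarized as trapezoidal AUC versus DMSO.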

[7] = CCTE_Shafer_MEA_dev_network_spike_peak: CCTE's Neural Network Formation Assay for Mean Number of Electrodes in Network Spike, Shafer Lab (AID 2284049);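 for AC50: fitted for loss of signal meaning fewer electrodes in network spikes than DMSO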
How it was run: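 Continuous 12-day exposure of rat cortical cultures, starting at plating, on MEA plates. Endpoint: electrodes participating in network-spike peaks, AUC across DIV 5–12, DMSO as negative control.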

[8] = CCTE_Shafer_MEA_dev_spike_duration_mean: CCTE's Neural Network Formation Assay for Mean Spike Duration, Shafer Lab (AID 2284051);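 note: mean network spike duration pooled as area under curve over DIV 5 to 12 recordings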;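 for AC50: potency for a decrease in mean network spike duration versus DMSO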
How it was run: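 Readout is the average length of network spikes, clustered firing across electrodes, summed over DIV 5, 7, 9 and 12 as area under the curve. Neurons from rat cortex developed networks on MEA plates under continuous 12-day exposure.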

[9] = CCTE_Shafer_MEA_dev_network_spike_duration_std: CCTE's Neural Network Formation Assay for Standard Deviation of Network Spike Duration, Shafer Lab (AID 2284052);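 note: area under curve of spike duration SD across recording days 5 to 12; hits are decreases in network spike duration SD versus DMSO vehicle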
How it was run: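 Read-out is the trapezoidal area-under-the-curve across recordings made on days 5, 7, 9 and 12, fitted in the negative direction against DMSO baseline. Neurons were primary rat cortical cells treated from day 0, with treatment renewed at each feed.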

[10] = CCTE_Shafer_MEA_dev_per_network_spike_spike_number_mean: CCTE's Neural Network Formation Assay for Mean Number of Spikes in a Network Spike, Shafer Lab (AID 2284053);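 for AC50: fitted as decrease in spikes per network spike relative to DMSO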
How it was run: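 Continuous twelve-day exposure of developing rat cortical networks grown over 16 microelectrodes per well; spontaneous firing is captured at four time points, and the per-network-spike spike number is integrated over development by trapezoidal AUC.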

[11] = CCTE_Shafer_MEA_dev_LDH: CCTE's Lactate Dehydrogenase Assay for Cytotoxicity in the Neural Network Formation Assay, Shafer Lab (AID 2284068; active = hit-call score of the fitted dose curve at least 0.9, where 1 is the maximum;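 note: exposure for twelve days from plating with re-dosing on DIV 5 and 9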)
How it was run: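 Cytotoxicity companion to network-formation recordings: rat cortical neurons received compound over 12 days of development, re-dosed at DIV 5 and 9 feeds. Viability was inferred from LDH enzyme activity relative to DMSO.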

[12] = CCTE_Shafer_MEA_dev_AB: CCTE's Alamar Blue Assay for Cytotoxicity in the Neural Network Formation Assay, Shafer Lab (AID 2284083; active = hit-call score of the fitted dose curve at least 0.9, where 1 is the maximum;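 note: twelve days of exposure from plating with re-dosing on DIV 5 and 9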)
How it was run: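 Fluorescent resazurin reduction serves as the viability read-out, with DMSO as negative control and baseline. Cells were primary rat cortical neurons grown on MEA plates and dosed from day 0 to day 12, treatment renewed on DIV 5 and 9.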

[13] = CCTE_Shafer_MEA_dev_mutual_information_norm: CCTE's Neural Network Formation Assay for Mutual Information Normalization, Shafer Lab (AID 2284091);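 for AC50: mutual information between electrodes summarised as area under curve across four recording days; potency is for a decrease in mutual information relative to DMSO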
How it was run: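 Rat cortical cultures, 48-well MEA, continuous exposure DIV 0–12 with full media/compound change DIV 5 and 9. Readout: inter-electrode mutual information, AxIS adaptive spike detection; AUC across DIV 5/7/9/12 recordings; DMSO baseline, negative fitting direction.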

[14] = target: Estrogen receptor (Homo sapiens) (UniProt P03372); experiment: CCTE_Deisenroth_AIME_384WELL_LUC_Shift: CCTE's 384-well Estrogen Receptor Transactivation Assay with AIME metabolic competence data shift (ERTA luciferase; difference in metabolism positive and negative), Deisenroth Lab (AID 2284041);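 note: shift is response with S9 minus without S9 so positive means metabolism raised ER signal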
How it was run: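 Here, parent compounds undergo 2 h phase I metabolism by PB/BNF-induced rat S9 before 24 h transactivation in VM7Luc4E2 cells; the curve models S9-positive minus S9-negative response over a 10-point series.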

[15] = UKN5_HCS_SBAD2_cell_viability: Viability Assessment in the University of Konstanz (UKN) Leist Lab Neurite Outgrowth Assay in human iPSC-derived immature Dorsal Root Ganglia Neurons (UKN5) (AID 2284056)
How it was run: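 iPSC-derived immature peripheral neurons (SBAD2) seeded on Matrigel with CHIR99021, SU5402 and DAPT, dosed 1 h later for 24 h. Viability from Hoechst H-33342 and calcein-AM live staining, high-content imaging; bidirectional fit versus DMSO.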

[16] = CCTE_Shafer_MEA_acute_AB: CCTE's Alamar Blue Assay for Cytotoxicity in the Neural Acute Assay, Shafer Lab (AID 2284069; active = hit-call score of the fitted dose curve at least 0.9, where 1 is the maximum;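 note: active compounds lower the viability signal compared with DMSO wells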)
How it was run: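 Metabolic activity in chemically exposed rat cortical neurons (MEA cultures, day 13/15 post-plating) measured via CellTiter Blue resazurin reduction, 544/590 nm fluorescence; fitted relative to DMSO, with signal loss indicating reduced viability.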

[17] = UKN5_HCS_SBAD2_neurite_outgrowth: University of Konstanz (UKN) Leist Lab Neurite Outgrowth Assay in human iPSC-derived immature Dorsal Root Ganglia Neurons (UKN5) (AID 2284070); conditions: actives raise or lower the signal
How it was run: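 Human iPSC-derived immature DRG neurons (SBAD2) on Matrigel with CHIR99021 (1.5 uM), SU5402 (5 uM), DAPT (5 uM); compounds added 1 h post-seeding for 24 h. Calcein-AM neurite area imaged; bidirectional fit vs DMSO.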

[18] = tested on: DIO2 (gene 1734); experiment: CCTE_GLTED_hDIO2: CCTE's human Deiodinase 2 (DIO2) Inhibition Assay, Great Lakes Toxicology and Ecology Division (GLTED) Lab (AID 2284050; active = hit-call score of the fitted dose curve at least 0.9, where 1 is the maximum)
How it was run: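 Cell-free human DIO2 enzyme was incubated with test chemical for 3 h; iodide liberated from substrate was then quantified by the Sandell-Kolthoff reaction (absorbance), run in triplicate. Loss of signal versus DMSO baseline indicated inhibition.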

[19] = tested on: DIO3 (gene 1735); experiment: CCTE_GLTED_hDIO3: CCTE's human Deiodinase 3 (DIO3) Inhibition Assay, Great Lakes Toxicology and Ecology Division (GLTED) Lab (AID 2284055; active = hit-call score of the fitted dose curve at least 0.9, where 1 is the maximum;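 note: potency is for inhibition seen as loss of released iodide signal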)
How it was run: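 Cell-free assay with human DIO3 enzyme produced by adenovirus expression; enzyme incubated with test chemical for 3 hours. Liberated iodide then measured by Sandell-Kolthoff absorbance; loss of signal versus DMSO baseline indicates inhibition, run in triplicate.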

[20] = CCTE_Shafer_MEA_acute_LDH: CCTE's Lactate Dehydrogenase Assay for Cytotoxicity in the Neural Acute Assay, Shafer Lab (AID 2284086; active = hit-call score of the fitted dose curve at least 0.9, where 1 is the maximum;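 note: active means LDH release rises above DMSO vehicle level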)
How it was run: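 Primary rat cortical neurons on 48-well MEA plates, treated on day 13 or 15 post-plating. After the 40-min recording with compound, medium LDH release was read by absorbance at 490 nm. Gain of signal was fitted against DMSO negative control.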

Measured: AC50

Sequence of Estrogen receptor (Homo sapiens) (P03372 whole entry, looked up): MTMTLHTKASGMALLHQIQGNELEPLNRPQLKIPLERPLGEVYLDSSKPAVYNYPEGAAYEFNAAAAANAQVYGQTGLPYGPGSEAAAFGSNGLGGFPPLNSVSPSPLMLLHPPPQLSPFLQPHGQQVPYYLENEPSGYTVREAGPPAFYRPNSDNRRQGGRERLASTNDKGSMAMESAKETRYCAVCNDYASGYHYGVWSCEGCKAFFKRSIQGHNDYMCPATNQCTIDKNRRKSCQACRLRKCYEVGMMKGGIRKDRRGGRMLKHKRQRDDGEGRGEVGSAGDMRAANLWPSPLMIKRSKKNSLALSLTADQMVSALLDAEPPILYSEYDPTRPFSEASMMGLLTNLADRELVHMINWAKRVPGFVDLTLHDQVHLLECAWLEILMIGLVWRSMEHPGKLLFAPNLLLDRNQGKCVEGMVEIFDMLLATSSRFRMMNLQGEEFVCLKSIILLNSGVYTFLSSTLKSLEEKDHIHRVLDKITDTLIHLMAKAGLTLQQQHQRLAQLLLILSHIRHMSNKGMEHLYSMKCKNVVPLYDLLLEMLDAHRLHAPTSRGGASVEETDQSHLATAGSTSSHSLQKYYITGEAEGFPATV

CCOP(=S)(OCC)OC(Cl)C(Cl)(Cl)Cl (stereo not drawn)
active: [1] 77.2 µM and 23.6 µM | [2] 31.8 µM and 23.2 µM | [3] 23.4 µM | [4] 50 µM and 13.7 µM | [5] 13.1 µM | [6] 23.1 µM | [7] 50 µM and 20.2 µM | [8] 50 µM and 23.4 µM | [9] 13.9 µM | [10] 50 µM and 17.4 µM | [11] 31 µM and 21.4 µM | [12] 30.7 µM and 17.8 µM | [13] 15.9 µM and 18 µM
inactive: [3] | [5] | [6] | [9]

CSc1nc(NC(C)C)nc(NC(C)C)n1
inactive: [14]

COP(=O)(OC)C(O)C(Cl)(Cl)Cl (stereo not drawn)
inactive: [1] | [3] | [4] | [5] | [6] | [9] | [16] | [17]
active: [2] 36.9 µM and 15 µM | [6] 2.98 µM | [7] 75.4 µM and 15 µM | [8] 50 µM and 15 µM | [10] 50 µM and 15 µM | [15] 9.96 µM | [11] 3.52 µM and 1.47 µM | [12] 50 µM and 1.05 µM | [13] 18.4 µM and 3.54 µM

CC[C@H](C)[C@H]1O[C@]2(C=C[C@@H]1C)C[C@@H]1C[C@@H](C/C=C(\C)[C@@H](O[C@H]3C[C@H](OC)[C@@H](O[C@H]4C[C@H](OC)[C@@H](NC)[C@H](C)O4)[C@H](C)O3)[C@@H](C)/C=C/C=C3\CO[C@@H]4[C@H](O)C(C)=C[C@@H](C(=O)O1)[C@]34O)O2
inactive: [5] | [16] | [20]
active: [1] 21.3 nM and 3.47 nM | [2] 43.5 nM and 3.01 nM | [3] 20.1 nM and 1.89 nM | [4] 220 nM and 2.96 nM | [5] 0.16 µM | [6] 47.4 nM and 4.79 nM | [7] 106 nM and 9.12 nM | [18] 31.3 µM | [8] 13 nM and 2.69 nM | [9] 5.01 nM and 3.04 nM | [10] 55.1 nM and 5.93 nM | [19] 33.6 µM | [15] 1.52 µM | [11] 145 nM and 0.883 nM | [16] 20 µM | [17] 1.12 µM | [12] 656 nM | [13] 0.981 nM and 1.87 nM

CCOP(=S)(OCC)SCCSCC
inactive: [1] | [2] | [3] | [4] | [5] | [6] | [7] | [8] | [9] | [10] | [11] | [12] | [20] | [13]

C[Si](Cn1cncn1)(c1ccc(F)cc1)c1ccc(F)cc1
inactive: [1] | [3] | [4] | [5] | [6] | [9] | [10] | [16] | [12] | [20]
active: [2] 8.85 µM | [7] 4.71 µM | [8] 5.85 µM | [11] 22.5 µM | [13] 1.61 µM

CCCCOC(=O)[C@@H](C)Oc1ccc(Oc2ccc(C#N)cc2F)cc1
inactive: [14]

CC(Oc1cccc(Cl)c1)C(=O)O (stereo not drawn)
inactive: [1] | [2] | [3] | [4] | [5] | [6] | [7] | [8] | [9] | [10] | [11] | [13]

Cc1ccn2nc(S(=O)(=O)Nc3c(F)cccc3F)nc2n1
inactive: [16] | [20]

CNC(=O)ON=C(SC)C(=O)N(C)C
inactive: [20]

C[N+]1(C)CCCCC1
inactive: [1] | [2] | [3] | [4] | [5] | [6] | [8] | [9] | [10] | [16] | [12] | [20] | [13]
active: [7] 15 µM

CC(C)[C@H](C(=O)O[C@H](C#N)c1cccc(Oc2ccccc2)c1)c1ccc(Cl)cc1
inactive: [3] | [5] | [11]
active: [1] 4.67 µM | [2] 4.15 µM | [4] 17.9 µM | [6] 0.703 µM | [7] 4.07 µM | [8] 4.47 µM | [10] 3.72 µM | [12] 20.9 nM | [13] 0.189 µM

O=C(O)c1cc(Oc2ccc(C(F)(F)F)cc2Cl)ccc1[N+](=O)[O-]
inactive: [20]
